Hits are enriched below; roughly 3.1% of the tested compounds scored in any of these assays.
Tau ThT inhib: qHTS for Inhibitors of Tau Fibril Formation, Thioflavin T Binding; recombinant tau K18 P301L, heparin-induced fibrillization, ThT fluorescence; Potency, µM (titrated, usually from 57.4 µM), without a hit: at the top dose activity, negative = inhibition, actives largely listed as inhibitors; actives 2.1% (n = 270,000); AID 1460, 2008; also: nearly all actives have a fitted effect of over 55% in size
Target sequence (P10636 561-689 P618L limits assumed): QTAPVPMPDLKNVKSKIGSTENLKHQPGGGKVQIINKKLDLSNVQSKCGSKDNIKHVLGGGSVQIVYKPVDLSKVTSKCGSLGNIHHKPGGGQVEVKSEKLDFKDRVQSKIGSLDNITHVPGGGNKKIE
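In this qHTS, human K18 P301L tau is incubated with compound and heparin for 6 hr at 37 C, and Thioflavin T fluorescence then reports fibril load.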
TRb-SRC2 inh: qHTS for Inhibitors of the Interaction of Thyroid Hormone Receptor and Steroid Receptor Coregulator 2; Thyroid hormone receptor beta (Homo sapiens), P10828; TRbeta-SRC2 peptide binding, fluorescence polarization; receptor liganded with 1 µM T3; Potency, µM (highest dose often 106 µM), for the others: top-dose activity change, negative = inhibition, actives largely listed as inhibitors; actives 0.065% (n = 280,000); AID 1469, 2008;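 also: plate controls were bound peptide for no effect and peptide without receptor for full effect; nearly all actives have a fitted effect of over 50% in size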
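Assay buffer: 20 mM Tris-HCl, 100 mM NaCl, 10% glycerol, 1 mM EDTA, 0.01% NP-40, 1 mM DTT, 1 uM T3, 5% DMSO; TRb LBD 0.6 uM, Texas Red SRC2 20 nM; FP after 5 hr.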
TexasRed fluor: Total Fluorescence Counterscreen for Inhibitors of the Interaction of Thyroid Hormone Receptor and Steroid Receptor Coregulator 2 | TRb/SRC2 Texas Red total fluorescence interference | actives 0.29% (n = 280,000) | Potency, µM (series often up to 106 µM), without a hit: at the top dose fluorescence change, negative = quenching; active = well fitted curve in either direction with a large enough effect; inconclusive = small, poorly fitted or top-dose-only effect
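Human TRb ligand-binding domain at 0.6 uM with 20 nM Texas Red SRC2 peptide in Tris buffer containing 1 uM T3 and 5% DMSO, incubated with compound 5 h at ambient temperature. Total fluorescence (555/632 nm) calculated as parallel + 2 × perpendicular.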
RGS12 GoLoco inh: qHTS Assay for Inhibitors of RGS12 GoLoco Motif Activity (Red Fluorophore); Gai1:RGS12 GoLoco peptide FP, rhodamine, 10 min; Potency, µM (top dose mostly 61.6 µM), for inactives: top-dose activity, negative = inhibition, actives largely listed as inhibitors; actives 0.44% (n = 230,000); active = well fitted inhibition curve with a large enough effect, not every such curve was filed as active; inactive = no such curve, though single readings can be large or run the other way; also: nearly all actives have a fitted effect of over 30% in size
Target sequence (P63096 whole entry, looked up): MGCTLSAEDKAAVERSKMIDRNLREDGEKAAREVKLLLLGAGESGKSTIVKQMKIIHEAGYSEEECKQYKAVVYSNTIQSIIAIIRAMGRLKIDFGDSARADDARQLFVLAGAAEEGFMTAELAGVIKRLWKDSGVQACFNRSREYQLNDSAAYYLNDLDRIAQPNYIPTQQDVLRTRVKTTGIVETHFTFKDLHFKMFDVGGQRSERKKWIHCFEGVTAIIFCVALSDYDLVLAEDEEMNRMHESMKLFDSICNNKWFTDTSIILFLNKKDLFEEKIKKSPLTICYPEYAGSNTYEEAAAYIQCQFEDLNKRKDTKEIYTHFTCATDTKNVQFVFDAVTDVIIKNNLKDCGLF
Tau FP inhib: qHTS for Inhibitors of Tau Fibril Formation, Fluorescence Polarization. Microtubule-associated protein tau (Homo sapiens), P10636. K18 P301L tau heparin fibrillization, Alexa594 FP, 6 h. Potency, µM (series often up to 57.7 µM), for inactives: at the top dose activity, negative = inhibition, hits mostly inhibitors. actives 0.39% (n = 280,000); also: nearly all actives have a fitted effect of over 55% in size
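Read-out: fluorescence polarization of Alexa 594-labeled tau (0.24 uM), 555 nm excitation, 632 nm emission. Mixtures held 15 uM unlabeled K18 P301L, compound and 20 uM heparin, pH 7 acetate buffer, incubated 6 hr at 37 C.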
Tau fluor counter: Counterscreen qHTS for Inhibitors of Tau Fibril Formation, Fluorescence Polarization. tau K18 P301L (four-repeat tau fragment) Alexa594 fluorescence, heparin fibrillization. Potency, µM (highest dose often 57.7 µM), for the others: top-dose activity change, negative = decrease. actives 0.93% (n = 280,000). AID 1463, 2008; also: nearly all actives have a fitted effect of over 55% in size
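Human K18 P301L tau (15 uM unlabeled plus 0.24 uM Alexa 594-labeled, final) in 100 mM sodium acetate pH 7 was mixed with compound and 20 uM heparin and incubated 6 hr at 37 C.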
* marks the source's active call; other numbers are inactive results; ? = inconclusive; nt = not tested or not shown; [ ] = another dose, or the depositor's remark. Unless noted, calls follow the shape of the dose curve; as a rule, active = well fitted curve in the direction sought with a large enough effect; inconclusive = small, poorly fitted or top-dose-only effect, or another doubt; inactive = no such curve, though single readings can be large; an effect the other way counts as inactive or inconclusive. Unless noted, % is scaled to controls: 0 for no effect and ±100 for the full control effect; potency is read from the fitted curve at half-maximal effect.

SMILES | Tau ThT inhib | TRb-SRC2 inh | TexasRed fluor | RGS12 GoLoco inh | Tau FP inhib | Tau fluor counter
CCCCc1nnc(NC(=O)C2CC(=O)N(c3ccc4c(c3)OCCO4)C2)s1 (stereo not drawn) | -9% | 2% | 2% | -7% | 4% | -14%
COC(=O)CSCc1nc2ccccc2[nH]c1=O | 32µM* | 2% | -2% | -6% | ? | -15%
Cc1ccc(S(=O)(=O)Nc2nsc(N)n2)cc1 | 11µM* | -22% | 0% | 7% | 18µM* | -23%
COc1ccc(NC(=O)c2ccco2)cc1NC(=O)c1ccc(C)cc1 | ? | 8% | -2% | -8% | -3% | -8%
COc1ccc(NC(=O)c2c(NCc3ccc(C)o3)sc3c2CCC(C)C3)c(OC)c1 (stereo not drawn) | ? | -2% | -6% | nt | -9% | ?
Oc1sc(C=Nc2ccccc2)c2ccccc12 | ? | -8% | -7% | -4% | -7% | 14µM*[quencher]
CCC(=O)NNC(=O)c1c(O)c2ccccc2[nH]c1=O | 1% | -7% | 1% | 8% | 1% | 4%
COc1ccc(S(=O)(=O)N=C2C=C(C)C(=O)C(C)=C2)cc1 | -24% | -3% | -3% | 2% | 7% | -21%
O=C1Nc2ccc(Br)cc2/C1=C/C(=O)c1ccc2c(c1)OCO2 | 25µM* | 9% | -2% | 7% | 12% | ?
CN(C)c1ccc(N=Nc2ccccc2C(=O)OCC(=O)N2CCCCCC2)cc1 | 8.9µM* | 1% | -1% | 6% | 13% | -21%
CC[n+]1c(C)sc2c(C)cc(C)cc21 | ? | 2% | -1% | 2.5µM* | ? | -19%
Cc1ccc(NC(=O)CN2C(=O)c3cccnc3Oc3ccc(Cl)cc32)cc1 | -15% | -15% | 18µM*[quencher] | nt | ? | -22%
C/C(=N\OCc1nc2ccccc2c(=O)n1/N=C/c1cc([N+](=O)[O-])ccc1O)c1ccccc1 | nt | -4% | -3% | 47% | -5% | 14µM*[quencher]
Cc1ccc(/C=C/C(=O)c2ccccc(=O)c2O)cc1C | 13µM* | -7% | -4% | 19% | -15% | ?
NS(=O)(=O)c1ccc(CCN2C(=O)/C(=C\c3ccc(Cl)cc3)SC2=S)cc1 | ? | 4% | 0% | 4% | -3% | -14%
CCCCN=C(NNc1ccc(Br)cc1)C(=O)OCC | 4% | -17% | -3% | -6% | 4% | 3%
Cc1[nH]n(-c2ncc(-c3ccccc3)s2)c(=O)c1C(c1ccc(Br)cc1)C(C#N)C#N (stereo not drawn) | 8.9µM* | -9% | -1% | 15% | 35µM* | ?
Brc1ccc2ncnc(Nc3ccc(N4CCOCC4)cc3)c2c1 | 8.9µM* | 2% | -2% | 8% | 10% | ?
CCOC(=O)c1ccc(NC2=CC(=O)C(=O)c3ccccc32)cc1 | 13µM* | ? | -6% | 2% | -10% | ?
CCOC(=O)c1ccc(NC(=O)c2c(NCc3cc(OC)ccc3OC)sc3c2CCC3)cc1 | ? | -1% | 1% | nt | 4% | -19%
CC1=NN(c2ccccc2)C(=O)/C1=C/c1c(O)n(-c2ccc(F)c(Cl)c2)[nH]c1=O | 5µM* | 7% | ? | 9% | ? | ?
CSc1ccc(C2NC(=O)c3c(sc4c3CCN(C)C4)N2)cc1 (stereo not drawn) | -5% | 3% | -3% | 147% | 1% | -8%
O=C(NCCc1cccs1)c1ccc(Cn2c(SCc3ccc(F)cc3)nc3cccnc32)cc1 | 8% | 9% | -12% | nt | 3% | -15%
O=c1c(C(c2ccc(F)cc2)c2c(O)nc3n(c2=O)CCCS3)c(O)nc2n1CCCS2 | ? | -3% | 1% | -13% | ? | -24%
